The full data set covers some 7,900 targets. This sample favours those with a hit. About 0.6% of all pairs of compound and target were hits.
Key:
Test in all cases: log2 fold change, soluble protein after heating vs DMSO (PISA); higher = thermal stabilisation; K562 cells, 10 uM, 30 min; active = over 0.2 and 3.5 SD of the protein, either way, in both replicates (recomputed)
[1] = compound: C1=CC=C(C=C1)[C@H](COC2=CC3=C(C=C2)NC(=O)N3)NC(=O)C4=CC=CN(C4=O)CC5=CC(=C(C=C5)F)F
How it was run: (§1)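 Thermal stability values are relative to control samples and come from duplicates. They are expressed as log2 fold changes. For measurement, K562 cells (2×10^6 cells/mL) received 10 μM compound for 30 min, and aliquots were heated for 3 min over 48°C-58°C, pooled, and extracted at 4°C in PBS with 0.5% NP-40. Soluble protein, the supernatant after 21,000xg for 90 min, was quantified by TMTpro 16plex LC-MS/MS with equalised channel sums.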

[2] = compound: CC1=C(SC2=C1C(=N[C@H](C3=NN=C(N32)C)CC(=O)N)C4=CC=C(C=C4)Cl)C
How it was run: as §1

[3] = compound: CC1=C2C(=CC=C1)N=C(N(C2=O)C3=CC=CC=C3C)CN4C=NC5=C(N=CN=C54)N
How it was run: as §1

[4] = compound: Cc1sc2c(c1C)C(c1ccc(Cl)cc1)=N[C@@H](CC(=O)OC(C)(C)C)c1nnc(C)n1-2
How it was run: as §1

[5] = compound: c1ccc([C@@H]2C[C@H]2NC2CCNCC2)cc1
How it was run: as §1

Measured: log2 fold change

SLIRP (UniProt Q9GZT3)
inactive: [1] -0.038 | [2] -0.073 | [3] 0.01 | [4] -0.016 | [5] 0.042

STK38 (UniProt Q15208)
inactive: [1] -0.08 | [2] 0.045 | [3] 0.055 | [4] 0.028 | [5] -0.034

TATDN2 (UniProt Q93075)
inactive: [1] -0.044 | [2] -0.067 | [3] -0.037 | [4] 0.069 | [5] 0.071

SLC30A7 (UniProt Q8NEW0)
inactive: [1] -0.033 | [2] 0.052 | [3] -0.049 | [4] 0.039 | [5] -0.011

STAT5B (UniProt P51692)
inactive: [1] 0.036 | [2] 0.08 | [3] 0.05 | [4] 0.033 | [5] 0.052

SP1 (UniProt P08047)
inactive: [1] 0.002 | [2] -0.029 | [3] 0.016 | [4] 0.051 | [5] 0.02

SNUPN (UniProt O95149)
inactive: [1] -0.027 | [2] 0.051 | [3] 0.067 | [4] 0.03 | [5] 0.021

SRPRA (UniProt P08240)
inactive: [1] 0.001 | [2] -0.032 | [3] 0.031 | [4] -0.061 | [5] -0.038

STARD3NL (UniProt O95772)
Sequence of UniProt O95772 (O95772 whole entry, looked up): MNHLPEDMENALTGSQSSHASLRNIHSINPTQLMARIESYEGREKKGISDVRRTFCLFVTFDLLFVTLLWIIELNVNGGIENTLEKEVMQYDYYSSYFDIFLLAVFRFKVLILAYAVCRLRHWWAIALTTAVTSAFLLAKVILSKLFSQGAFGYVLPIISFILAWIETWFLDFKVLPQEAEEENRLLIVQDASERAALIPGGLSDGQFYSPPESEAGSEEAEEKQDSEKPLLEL
inactive: [1] 0.027 | [2] 0.025 | [3] 0.142 | [4] 0 | [5] 0.039

SSB (UniProt P05455)
inactive: [1] -0.02 | [2] 0.088 | [3] 0.014 | [4] 0.007 | [5] 0.055

SPCS2 (UniProt Q15005)
inactive: [1] -0.011 | [2] 0.043 | [3] -0.034 | [4] -0.061 | [5] -0.031

TIMM13 (UniProt Q9Y5L4)
Sequence of UniProt Q9Y5L4 (Q9Y5L4 whole entry, looked up): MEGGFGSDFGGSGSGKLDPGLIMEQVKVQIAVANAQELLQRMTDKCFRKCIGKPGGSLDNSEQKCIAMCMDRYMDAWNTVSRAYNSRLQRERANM
inactive: [1] -0.049 | [2] 0.049 | [3] 0.012 | [4] -0.035 | [5] 0.013

STX17 (UniProt P56962)
inactive: [1] 0.03 | [2] 0.006 | [3] 0.029 | [4] 0.004 | [5] -0.058

SRSF11 (UniProt Q05519)
Sequence of UniProt Q05519 (Q05519 whole entry, looked up): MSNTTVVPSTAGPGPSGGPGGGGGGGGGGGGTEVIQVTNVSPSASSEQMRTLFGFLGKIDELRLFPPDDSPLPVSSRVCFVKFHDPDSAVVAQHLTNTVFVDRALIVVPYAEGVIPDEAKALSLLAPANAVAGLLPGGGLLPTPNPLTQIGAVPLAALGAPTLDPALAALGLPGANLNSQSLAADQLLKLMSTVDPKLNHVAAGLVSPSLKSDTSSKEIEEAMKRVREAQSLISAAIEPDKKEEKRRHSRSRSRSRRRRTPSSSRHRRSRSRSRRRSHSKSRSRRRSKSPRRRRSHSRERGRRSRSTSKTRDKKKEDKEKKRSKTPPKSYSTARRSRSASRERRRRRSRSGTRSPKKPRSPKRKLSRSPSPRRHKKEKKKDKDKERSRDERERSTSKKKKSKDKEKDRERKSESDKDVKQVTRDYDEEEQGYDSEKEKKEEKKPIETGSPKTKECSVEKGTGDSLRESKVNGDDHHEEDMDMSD
inactive: [1] 0.008 | [2] 0.037 | [3] 0.044 | [4] -0.082 | [5] -0.028

SYK (UniProt P43405)
inactive: [1] 0.21 | [2] -0.221 | [3] -0.041 | [4] 0.132 | [5] -0.105

SMDT1 (UniProt Q9H4I9)
inactive: [1] 0.031 | [2] 0.018 | [3] -0.081 | [4] -0.019 | [5] 0.024

TBC1D9B (UniProt Q66K14)
Sequence of UniProt Q66K14 (Q66K14 whole entry, looked up): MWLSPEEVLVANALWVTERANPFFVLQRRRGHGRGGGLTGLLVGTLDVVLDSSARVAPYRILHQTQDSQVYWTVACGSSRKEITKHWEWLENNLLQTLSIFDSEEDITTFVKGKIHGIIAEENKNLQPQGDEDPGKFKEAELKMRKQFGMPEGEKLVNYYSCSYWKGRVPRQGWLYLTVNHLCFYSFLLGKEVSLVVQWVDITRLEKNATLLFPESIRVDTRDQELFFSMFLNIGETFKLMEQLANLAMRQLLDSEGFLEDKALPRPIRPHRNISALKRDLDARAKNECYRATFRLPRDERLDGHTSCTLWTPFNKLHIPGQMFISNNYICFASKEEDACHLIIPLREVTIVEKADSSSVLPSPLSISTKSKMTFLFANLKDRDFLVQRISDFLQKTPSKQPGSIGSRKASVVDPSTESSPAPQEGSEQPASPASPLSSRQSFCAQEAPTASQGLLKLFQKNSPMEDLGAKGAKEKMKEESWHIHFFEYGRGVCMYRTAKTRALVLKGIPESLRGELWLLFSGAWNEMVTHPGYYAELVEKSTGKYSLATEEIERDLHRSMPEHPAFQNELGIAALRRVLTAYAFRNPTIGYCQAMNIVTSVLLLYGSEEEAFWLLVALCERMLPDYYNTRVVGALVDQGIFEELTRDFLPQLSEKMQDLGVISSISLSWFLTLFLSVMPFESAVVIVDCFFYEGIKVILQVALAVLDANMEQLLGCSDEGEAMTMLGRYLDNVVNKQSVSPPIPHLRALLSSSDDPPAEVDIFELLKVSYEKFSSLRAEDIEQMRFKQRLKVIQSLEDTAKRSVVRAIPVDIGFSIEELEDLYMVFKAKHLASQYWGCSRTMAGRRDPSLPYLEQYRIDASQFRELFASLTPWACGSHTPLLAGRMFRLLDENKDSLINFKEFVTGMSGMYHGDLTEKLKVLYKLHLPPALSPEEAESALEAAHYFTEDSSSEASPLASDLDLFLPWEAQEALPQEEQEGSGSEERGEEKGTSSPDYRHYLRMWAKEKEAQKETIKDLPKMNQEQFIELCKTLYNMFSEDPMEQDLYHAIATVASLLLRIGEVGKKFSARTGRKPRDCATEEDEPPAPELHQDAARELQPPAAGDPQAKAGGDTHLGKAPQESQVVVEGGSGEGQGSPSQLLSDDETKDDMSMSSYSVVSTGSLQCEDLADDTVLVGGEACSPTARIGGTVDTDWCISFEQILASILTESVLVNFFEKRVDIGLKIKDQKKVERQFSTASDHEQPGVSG
inactive: [1] -0.025 | [2] 0.093 | [3] 0.042 | [4] 0.02 | [5] -0.062

SMARCE1 (UniProt Q969G3)
inactive: [1] -0.156 | [2] -0.002 | [3] 0.338 | [4] 0.111 | [5] -0.051

SRP68 (UniProt Q9UHB9)
inactive: [1] -0.041 | [2] 0.022 | [3] 0.039 | [4] 0.092 | [5] -0.029

STX7 (UniProt O15400)
Sequence of UniProt O15400 (O15400 whole entry, looked up): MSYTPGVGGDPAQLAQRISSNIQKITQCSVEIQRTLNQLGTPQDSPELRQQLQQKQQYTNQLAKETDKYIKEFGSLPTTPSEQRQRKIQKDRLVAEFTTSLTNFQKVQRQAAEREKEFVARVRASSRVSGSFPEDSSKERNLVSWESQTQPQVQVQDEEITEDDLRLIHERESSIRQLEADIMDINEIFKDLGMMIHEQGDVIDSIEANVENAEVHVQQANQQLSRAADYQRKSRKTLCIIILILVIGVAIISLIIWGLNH
inactive: [1] 0.023 | [2] 0.01 | [3] 0.027 | [4] -0.011 | [5] -0.011

SUGP1 (UniProt Q8IWZ8)
inactive: [1] 0 | [2] -0.001 | [3] 0.066 | [4] -0.046 | [5] 0.019

SNX2 (UniProt O60749)
Sequence of UniProt O60749 (O60749 whole entry, looked up): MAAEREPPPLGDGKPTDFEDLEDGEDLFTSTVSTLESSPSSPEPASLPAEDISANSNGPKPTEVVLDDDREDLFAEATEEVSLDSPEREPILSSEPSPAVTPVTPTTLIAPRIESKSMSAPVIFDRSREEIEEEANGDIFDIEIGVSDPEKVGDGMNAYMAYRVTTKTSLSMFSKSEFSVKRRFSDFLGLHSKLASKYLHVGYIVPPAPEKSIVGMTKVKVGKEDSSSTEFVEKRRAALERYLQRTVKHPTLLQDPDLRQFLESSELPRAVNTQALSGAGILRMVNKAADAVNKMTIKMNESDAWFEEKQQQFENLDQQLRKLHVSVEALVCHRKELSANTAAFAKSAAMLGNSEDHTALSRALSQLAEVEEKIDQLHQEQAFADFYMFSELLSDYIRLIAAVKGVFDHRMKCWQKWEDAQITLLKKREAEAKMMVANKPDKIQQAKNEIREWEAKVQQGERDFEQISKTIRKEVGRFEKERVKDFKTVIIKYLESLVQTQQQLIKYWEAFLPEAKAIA
inactive: [1] -0.015 | [2] 0.069 | [3] 0.066 | [4] -0.026 | [5] -0.079

TAF9 (UniProt Q16594)
inactive: [1] 0.046 | [2] -0.043 | [3] -0.114 | [4] 0.049 | [5] 0.019

TJP2 isoform 7 (UniProt Q9UDY2)
inactive: [1] -0.03 | [2] 0.084 | [3] 0.081 | [4] 0.04 | [5] -0.044

SRSF2 (UniProt Q01130)
inactive: [1] 0.008 | [2] -0.047 | [3] -0.052 | [4] 0.061 | [5] 0.143

SLC25A42 (UniProt Q86VD7)
inactive: [1] 0.073 | [2] 0.051 | [3] -0.019 | [4] -0.005 | [5] 0.003

STARD7 (UniProt Q9NQZ5)
Sequence of UniProt Q9NQZ5 (Q9NQZ5 whole entry, looked up): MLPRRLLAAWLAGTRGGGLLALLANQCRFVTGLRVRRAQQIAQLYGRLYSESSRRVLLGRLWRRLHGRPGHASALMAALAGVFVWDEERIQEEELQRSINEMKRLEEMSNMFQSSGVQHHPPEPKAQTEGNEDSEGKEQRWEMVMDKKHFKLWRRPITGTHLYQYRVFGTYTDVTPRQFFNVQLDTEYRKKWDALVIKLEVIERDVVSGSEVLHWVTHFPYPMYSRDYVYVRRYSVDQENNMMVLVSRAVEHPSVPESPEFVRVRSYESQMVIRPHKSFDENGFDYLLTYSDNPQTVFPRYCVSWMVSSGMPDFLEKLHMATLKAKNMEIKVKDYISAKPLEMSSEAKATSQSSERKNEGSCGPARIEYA
inactive: [1] -0.018 | [2] 0.075 | [3] 0.145 | [4] 0.063 | [5] -0.017

TGFBR1 isoform 2 (UniProt P36897)
inactive: [1] -0.001 | [2] 0.029 | [3] -0.047 | [4] -0.029 | [5] 0.026

THRAP3 (UniProt Q9Y2W1)
inactive: [1] 0.09 | [2] 0.193 | [3] -0.072 | [4] 0.046 | [5] 0.028

SNX11 (UniProt Q9Y5W9)
Sequence of UniProt Q9Y5W9 (Q9Y5W9 whole entry, looked up): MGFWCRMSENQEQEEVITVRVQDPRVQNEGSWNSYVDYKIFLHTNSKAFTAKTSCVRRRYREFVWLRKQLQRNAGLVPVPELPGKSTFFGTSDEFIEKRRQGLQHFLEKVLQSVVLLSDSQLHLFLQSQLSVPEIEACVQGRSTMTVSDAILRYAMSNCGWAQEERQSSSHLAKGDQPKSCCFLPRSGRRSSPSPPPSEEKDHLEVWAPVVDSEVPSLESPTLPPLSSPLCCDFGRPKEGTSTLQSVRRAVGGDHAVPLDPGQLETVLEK
inactive: [1] 0.004 | [2] 0.063 | [3] 0.108 | [4] 0.057 | [5] -0.027

STK25 (UniProt O00506)
inactive: [1] -0.022 | [2] 0.111 | [3] 0.015 | [4] -0.019 | [5] -0.016

SMAD9 (UniProt O15198)
inactive: [1] -0.104 | [2] 0.094 | [3] -0.001 | [4] 0.076 | [5] -0.054

SNX9 (UniProt Q9Y5X1)
inactive: [1] -0.051 | [2] 0.019 | [3] 0.048 | [4] 0.002 | [5] 0.017

ST6GAL1 (UniProt P15907)
Sequence of UniProt P15907 (P15907 whole entry, looked up): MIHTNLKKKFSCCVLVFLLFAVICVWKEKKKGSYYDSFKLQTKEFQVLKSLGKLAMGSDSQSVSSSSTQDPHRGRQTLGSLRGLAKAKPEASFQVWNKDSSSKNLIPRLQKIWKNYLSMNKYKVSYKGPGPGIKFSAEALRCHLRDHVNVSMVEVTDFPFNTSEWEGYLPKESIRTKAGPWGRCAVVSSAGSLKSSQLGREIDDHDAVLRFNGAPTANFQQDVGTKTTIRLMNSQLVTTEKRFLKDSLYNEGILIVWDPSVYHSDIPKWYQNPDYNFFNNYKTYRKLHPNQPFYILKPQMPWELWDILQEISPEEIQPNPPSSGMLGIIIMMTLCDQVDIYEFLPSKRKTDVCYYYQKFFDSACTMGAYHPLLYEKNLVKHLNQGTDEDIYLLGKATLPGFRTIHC
inactive: [1] 0.017 | [2] 0.012 | [3] 0.033 | [4] -0.018 | [5] -0.006

STARD9 (UniProt Q9P2P6)
inactive: [1] -0.073 | [2] 0.147 | [3] -0.072 | [4] 0.042 | [5] -0.087

SLC27A2 (UniProt O14975)
inactive: [1] 0.038 | [2] 0.036 | [3] 0.141 | [4] 0.011 | [5] -0.027

SPIRE1 (UniProt Q08AE8)
inactive: [1] 0.079 | [2] 0.002 | [3] 0.196 | [4] -0.01 | [5] 0.075

STK11IP (UniProt Q8N1F8)
inactive: [1] 0.035 | [2] 0.026 | [3] -0.02 | [4] 0.05 | [5] -0.048

TGFBRAP1 (UniProt Q8WUH2)
inactive: [1] -0.021 | [2] 0.03 | [3] 0.075 | [4] -0.105 | [5] -0.004

SRC isoform 2 (UniProt P12931)
inactive: [1] 0.016 | [2] 0.181 | [3] 0.125 | [4] 0.042 | [5] 0.003

THYN1 (UniProt Q9P016)
Sequence of UniProt Q9P016 (Q9P016 whole entry, looked up): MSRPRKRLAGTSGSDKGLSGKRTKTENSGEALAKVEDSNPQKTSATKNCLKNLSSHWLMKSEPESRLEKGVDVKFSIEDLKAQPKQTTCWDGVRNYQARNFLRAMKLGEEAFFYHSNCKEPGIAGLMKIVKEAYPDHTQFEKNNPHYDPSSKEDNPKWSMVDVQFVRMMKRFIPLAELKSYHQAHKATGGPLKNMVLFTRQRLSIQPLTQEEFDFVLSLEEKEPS
inactive: [1] -0.024 | [2] 0.044 | [3] 0.043 | [4] 0.01 | [5] -0.067

SLC27A1 (UniProt Q6PCB7)
inactive: [1] -0.02 | [2] 0.161 | [3] 0.293 | [4] 0.11 | [5] -0.029

TIPRL (UniProt O75663)
inactive: [1] -0.078 | [2] 0.07 | [3] 0.083 | [4] 0.001 | [5] -0.007

SSX2 (UniProt Q16385)
inactive: [1] 0.008 | [2] -0.024 | [3] 0.038 | [4] -0.021 | [5] 0.023

SYNE2 isoform 2 (UniProt Q8WXH0)
inactive: [1] 0.064 | [2] 0.055 | [3] 0.209 | [4] -0.004 | [5] 0.096

SLC38A2 (UniProt Q96QD8)
Sequence of UniProt Q96QD8 (Q96QD8 whole entry, looked up): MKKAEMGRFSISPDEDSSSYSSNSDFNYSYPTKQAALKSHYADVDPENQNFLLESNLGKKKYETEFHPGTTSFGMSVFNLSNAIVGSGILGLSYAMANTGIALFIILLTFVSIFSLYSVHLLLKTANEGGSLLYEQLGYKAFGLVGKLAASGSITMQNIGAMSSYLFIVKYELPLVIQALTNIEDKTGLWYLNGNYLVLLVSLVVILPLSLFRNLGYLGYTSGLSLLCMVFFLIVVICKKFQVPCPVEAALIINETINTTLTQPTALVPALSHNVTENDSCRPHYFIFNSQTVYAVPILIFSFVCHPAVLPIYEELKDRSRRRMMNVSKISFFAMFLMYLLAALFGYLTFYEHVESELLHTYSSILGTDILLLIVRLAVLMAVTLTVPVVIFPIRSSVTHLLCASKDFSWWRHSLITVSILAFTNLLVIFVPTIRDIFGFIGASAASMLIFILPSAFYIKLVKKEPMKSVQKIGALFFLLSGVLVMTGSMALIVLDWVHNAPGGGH
inactive: [1] -0.006 | [2] 0.044 | [3] 0.024 | [4] -0.028 | [5] 0.035

TEX264 (UniProt Q9Y6I9)
Sequence of UniProt Q9Y6I9 (Q9Y6I9 whole entry, looked up): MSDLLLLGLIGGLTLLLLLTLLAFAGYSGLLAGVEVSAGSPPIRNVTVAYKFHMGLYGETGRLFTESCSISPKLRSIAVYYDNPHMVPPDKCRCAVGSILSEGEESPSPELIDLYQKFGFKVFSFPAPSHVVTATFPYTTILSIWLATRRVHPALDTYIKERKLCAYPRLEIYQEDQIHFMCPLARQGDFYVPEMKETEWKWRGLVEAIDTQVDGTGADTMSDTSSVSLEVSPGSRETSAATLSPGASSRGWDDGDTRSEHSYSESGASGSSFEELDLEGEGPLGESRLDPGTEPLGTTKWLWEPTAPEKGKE
inactive: [1] -0.024 | [2] 0.03 | [3] -0.072 | [4] -0.084 | [5] -0.02

TFAM (UniProt Q00059)
inactive: [1] 0.062 | [2] -0.046 | [3] -0.018 | [4] 0.108 | [5] 0.009

STEAP3 isoform 2 (UniProt Q658P3)
inactive: [1] -0.011 | [2] 0 | [3] 0.022 | [4] -0.034 | [5] -0.04

SORT1 (UniProt Q99523)
inactive: [1] 0.029 | [2] -0.01 | [3] -0.03 | [4] 0.027 | [5] 0.009

TFB2M (UniProt Q9H5Q4)
inactive: [1] -0.019 | [2] 0.035 | [3] 0.103 | [4] -0.019 | [5] -0.022

SLC44A2 isoform 2 (UniProt Q8IWA5)
inactive: [1] 0.002 | [2] 0.077 | [3] -0.022 | [4] -0.045 | [5] 0.065

THADA (UniProt Q6YHU6)
inactive: [1] -0.06 | [2] 0.066 | [3] 0.011 | [4] -0.027 | [5] -0.032
